Experimental findings from PubChem BioAssay (EPA / NIEHS) are described below.

Structures are written as SMILES. Where “and” joins values, the source holds several entries; their conditions need not be identical. Equal entries are not always repeated. Calls of active or inactive are those of the source. How the source made its calls: active means hit-call score of the fitted dose curve at least 0.9, where 1 is the maximum; inactive means score below 0.9.

Read-out in one test: not listed separately
In words: BSK_KF3CT_SRB: Viability Assessment in the BioMAP Diversity Plus: KF3CT Assay (AID 2283069).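 Further: total protein by sulforhodamine B staining as a cytotoxicity measure; read 24 h after compound addition; fitted for both signal gain and loss against DMSO baseline.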 Particulars: primary human keratinocytes with fibroblasts. In a few lines:
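Human keratinocyte and foreskin fibroblast co-culture exposed to chemical for 24 h. Total protein measured in parallel cultures by 0.1% sulforhodamine B staining after 10% TCA fixation, read at 560 nm; bidirectional fit relative to DMSO.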
Regarding `O=C(O)CCC(F)(C(F)(F)F)C(F)(F)F`, the outcome was inactive.

Consider `CC(C)CCCCCCOC(=O)c1ccccc1C(=O)OCCCCCCC(C)C`, for which the result was inactive.

For the compound `Oc1c(I)cc(I)cc1I`, the outcome was inactive.

Turning to `O=C(O)C(F)(F)C(F)(F)C(F)(F)C(F)(F)C(F)(F)C(F)(F)C(F)(F)C(F)(F)C(F)(F)C(F)(F)F`, the AC50 was 9.99 µM (active) and 5.01 µM (active) and 5.38 µM (active).

For `CCC(=O)C(CC(C)N(C)C)(c1ccccc1)c1ccccc1` (stereo unspecified), the outcome was inactive.

In the case of `CCCCCCCCc1ccc(O)cc1`, the concentration at half-maximal activity (AC50) was 27.7 µM (active).

As for `NC(=O)O`, the result was inactive.

Regarding `Nc1ccc(-c2ccc(N)c(Cl)c2)cc1Cl`, the outcome was inactive.

For the compound `CC1(C)Cc2cccc(O)c2O1`, the result was inactive.

As to `C=C(C)C(=O)[O][Sn]([CH2]CCC)([CH2]CCC)[CH2]CCC`, the AC50 is 0.282 µM (active).

For the compound `CCCCCCCCC(=O)NCc1ccc(O)c(OC)c1`, the result was inactive.

In the case of `COC(=O)c1sccc1S(=O)(=O)NC(=O)Nc1nc(C)nc(OC)n1`, the outcome was inactive.

For the compound `O=c1[nH]c(=O)[nH]c(=O)[nH]1`, the result was inactive.

`CCOP(=S)(OCC)SCSP(=S)(OCC)OCC`: the outcome was inactive.

As for `O=Cc1cccc(Oc2ccccc2)c1`, the result was inactive.

With `COc1cc(-c2ccc(N)c(OC)c2)ccc1N`, the result was inactive.

With `COP(=S)(OC)Oc1ccc(S(=O)(=O)N(C)C)cc1`, the result was inactive.

On to `C(=NC1CCCCC1)=NC1CCCCC1`, for which the AC50 is 15 µM (active).

With `O=[N+]([O-])c1ccc(O)c([N+](=O)[O-])c1`, the result was inactive.

As to `CCC(C)(C)c1ccc(O)c(C(C)(C)CC)c1`, the AC50 is 7.84 µM (active).

As for `O=C(O)C(Cl)(Cl)Cl`, the outcome was inactive.

Take `Oc1cccc2cccnc12`: the AC50 is 2.78 µM (active).

Regarding `Cn1sc(Cl)cc1=O`, the result was inactive.

Consider `ClCC(Cl)CCl`, for which the outcome was inactive.

For `OCc1ccco1`, the result was inactive.

Consider `O=C(OC1CCCCC1)c1ccccc1C(=O)OC1CCCCC1`, for which the outcome was inactive.

With `O=S(=O)(c1ccc(Cl)cc1)c1ccc(Cl)cc1`, the result was inactive.

Consider `COC[C@H](C)N(C(=O)CCl)c1c(C)csc1C`, for which the result was inactive.

Regarding `CN(C)N=O`, the outcome was inactive.

Take `O=C1C2(Cl)C3(Cl)C4(Cl)C(Cl)(Cl)C5(Cl)C3(Cl)C1(Cl)C5(Cl)C24Cl` (stereo unspecified): the AC50 was 8.1 µM (active).

For `COP(=S)(OC)Oc1ccc(Sc2ccc(OP(=S)(OC)OC)cc2)cc1`, the result was inactive.

As for `CC(=O)C(Cl)C(=O)N(C)C` (stereo unspecified), the result was inactive.

Turning to `CCN1CCC2(CC1)COc1cc3c(cc12)N(C(=O)c1ccc(-c2ccc(-c4nnc(C)o4)cc2C)cc1)CC3`, the AC50 was 20.8 µM (active).

Read-out in the next test: Interleukin-1 alpha (IL1a), IL1A (gene 3552)
In words: BSK_KF3CT_IL1a: BioMAP Diversity Plus: KF3CT Assay for Interleukin-1 alpha (IL1a) Biomarker Activity (AID 2283070). Particulars: primary human keratinocytes with fibroblasts; actives raise or lower the signal. An outline of the steps:
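Primary human keratinocyte plus foreskin fibroblast co-culture, dosed and measured at 24 h in 96-well plates. IL-1a level quantified by ELISA; bidirectional fit relative to DMSO.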
As to `O=C(O)CCC(F)(C(F)(F)F)C(F)(F)F`, the result was inactive.

Consider `CC(C)CCCCCCOC(=O)c1ccccc1C(=O)OCCCCCCC(C)C`, for which the AC50 was 1.58 µM (active).

On to `Oc1c(I)cc(I)cc1I`, for which the AC50 is 27.7 µM (active).

On to `O=C(O)C(F)(F)C(F)(F)C(F)(F)C(F)(F)C(F)(F)C(F)(F)C(F)(F)C(F)(F)C(F)(F)C(F)(F)F`, for which the AC50 was 10.8 µM (active) and 3.41 µM (active) and 5.06 µM (active).

Regarding `CCC(=O)C(CC(C)N(C)C)(c1ccccc1)c1ccccc1` (stereo unspecified), the result was inactive.

As for `CCCCCCCCc1ccc(O)cc1`, the AC50 is 25 µM (active).

As to `NC(=O)O`, the result was inactive.

Regarding `Nc1ccc(-c2ccc(N)c(Cl)c2)cc1Cl`, the outcome was inactive.

As for `CC1(C)Cc2cccc(O)c2O1`, the outcome was inactive.

As to `C=C(C)C(=O)[O][Sn]([CH2]CCC)([CH2]CCC)[CH2]CCC`, the concentration at half-maximal activity (AC50) is 0.148 µM (active).

Take `CCCCCCCCC(=O)NCc1ccc(O)c(OC)c1`: the result was inactive.

Take `COC(=O)c1sccc1S(=O)(=O)NC(=O)Nc1nc(C)nc(OC)n1`: the result was inactive.

As for `O=c1[nH]c(=O)[nH]c(=O)[nH]1`, the outcome was inactive.

Take `CCOP(=S)(OCC)SCSP(=S)(OCC)OCC`: the outcome was inactive.

Regarding `O=Cc1cccc(Oc2ccccc2)c1`, the outcome was inactive.

Regarding `COc1cc(-c2ccc(N)c(OC)c2)ccc1N`, the result was inactive.

In the case of `COP(=S)(OC)Oc1ccc(S(=O)(=O)N(C)C)cc1`, the result was inactive.

Consider `C(=NC1CCCCC1)=NC1CCCCC1`, for which the AC50 is 17.2 µM (active).

Consider `O=[N+]([O-])c1ccc(O)c([N+](=O)[O-])c1`, for which the outcome was inactive.

Take `CCC(C)(C)c1ccc(O)c(C(C)(C)CC)c1`: the AC50 was 9.89 µM (active).

On to `O=C(O)C(Cl)(Cl)Cl`, for which the outcome was inactive.

With `Oc1cccc2cccnc12`, the AC50 was 2.13 µM (active).

In the case of `Cn1sc(Cl)cc1=O`, the result was inactive.

With `ClCC(Cl)CCl`, the outcome was inactive.

Take `OCc1ccco1`: the result was inactive.

Consider `O=C(OC1CCCCC1)c1ccccc1C(=O)OC1CCCCC1`, for which the AC50 was 15.3 µM (active).

As to `O=S(=O)(c1ccc(Cl)cc1)c1ccc(Cl)cc1`, the outcome was inactive.

Turning to `COC[C@H](C)N(C(=O)CCl)c1c(C)csc1C`, the outcome was inactive.

On to `CN(C)N=O`, for which the outcome was inactive.

For `O=C1C2(Cl)C3(Cl)C4(Cl)C(Cl)(Cl)C5(Cl)C3(Cl)C1(Cl)C5(Cl)C24Cl` (stereo unspecified), the AC50 was 22.9 µM (active).

For the compound `COP(=S)(OC)Oc1ccc(Sc2ccc(OP(=S)(OC)OC)cc2)cc1`, the result was inactive.

For the compound `CC(=O)C(Cl)C(=O)N(C)C` (stereo unspecified), the AC50 was 13.9 µM (active).

Consider `CCN1CCC2(CC1)COc1cc3c(cc12)N(C(=O)c1ccc(-c2ccc(-c4nnc(C)o4)cc2C)cc1)CC3`, for which the AC50 was 31.4 µM (active).
